The results in this text go back to PubChem BioAssay (NCI).

Where “and” joins values, the source holds several entries; their conditions need not be identical. Equal entries are not always repeated. About 83,000 compounds went through this panel and 20% of them were active in at least one assay; those are over-represented in the sample as a whole.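 Interpretation: 100, growth as untreated; towards 0, rising growth inhibition; 0, no net growth; 0 to -100, cell death. Compounds scoring below 10 were considered active.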 Calls of active or inactive are those of the source.

This assay has as its system SN12C renal. The assay can be described thus: NCI-60 one-dose screen, 48 h (100 = growth as untreated, 0 = no growth, -100 = all killed). As to conditions: 10 µM unless noted.
Turning to `O=C(O)C1(C(=O)O)CCC1.[NH2-].[NH2-].[Pt+2]`, the growth is 102% (inactive) and 103% (inactive).

Turning to `CC1(C)[C@@H](OC(=O)CCC(=O)O)CC[C@]2(C)[C@H]3C(=O)C=C4[C@@H]5C[C@@](C)(C(=O)O)CC[C@]5(C)CC[C@@]4(C)[C@]3(C)CC[C@@H]12`, the growth was 102% (inactive) and -19.1% (active). The value for `CCNC(=O)Nc1ccc(-c2nc3c(c(N4CCOC[C@@H]4C)n2)CCN(C2COC2)C3)cc1` was 36.1% (inactive) and 14.7% (inactive); that for `O=C1C2=C(C(=O)c3ccccc31)C(O)(S(=O)(=O)O)C(O)(S(=O)(=O)O)C1N=CC=CC21` (stereo not given) was 34.5% (inactive) and 39.1% (inactive); that for `COc1ccc2c(=O)cc(-c3ccccc3)[nH]c2c1` was 45.7% (inactive) and 42.7% (inactive). The value for `COc1cc(Nc2nc3ccccc3nc2NS(=O)(=O)c2ccc(NC(=O)c3ccc(C)c(OC)c3)cc2)cc(OC)c1` was 49.1% (inactive) and 14.8% (inactive); that for `COc1cc(-c2nccc3cc4c(cc23)OCO4)cc(OC)c1OC` was 39% (inactive) and 47.3% (inactive); that for `CCN(CC)CCC(CNc1ccnc2cc(Cl)ccc12)c1ccc(OC)cc1` (stereo not given) was 71.4% (inactive) and 60.8% (inactive). The value for `CC(=O)Nc1ccc(O)cc1` was 90.2% (inactive) and 102% (inactive) and 108% (inactive); that for `c1ccc2c(CC3=NCCN3)cccc2c1` was 103% (inactive) and 107% (inactive); that for `Cc1nn(-c2ccc(Cl)cc2)c2ncnc(N/N=C/c3ccccc3O)c12` was 23.1% (inactive) and 4.76% (active). As for `CCN(CC)C(=S)SSC(=S)N(CC)CC`, the growth is 78.9% (inactive) and 106% (inactive). The value for `Nc1nc(SC/C=C/CCl)c2[nH]cnc2n1` was 108% (inactive) and 111% (inactive); that for `CC1CCCC(=O)O1` (stereo not given) was 111% (inactive).

With `c1ccc(NCc2ccc3c(c2)OCO3)cc1`, the growth is 105% (inactive) and 100% (inactive). Turning to `CN(Cc1ccccc1)Cc1ccccc1`, the growth is 101% (inactive).

For the compound `O=[N+]([O-])c1ccc(N/N=C\c2cc(Br)ccc2O)nc1`, the growth is 22.3% (inactive) and 20.3% (inactive). The value for `O=C(Nc1ccc(Br)cc1)c1cc(Br)ccc1O` was 6.5% (active) and -10.3% (active); that for `CN(C)c1ccc(C(=C2C=CC(=[N+](C)C)C=C2)c2ccccc2Cl)cc1` was -42% (active) and -50.3% (active); that for `O=C(Cc1cccc2ccccc12)N/N=C/c1ccc2c(c1)CCC2` was 84% (inactive). The value for `O=C(O)C1C2C=CC(C2)C1C(=O)O` (stereo not given) was 84.7% (inactive) and 24% (inactive) and 102% (inactive); that for `COc1cc(C(=O)c2ccc3c(c2)OCO3)cc(OC)c1OC` was 47.1% (inactive) and 39.5% (inactive); that for `O=C(CCc1ccc(O)cc1)N/N=C/c1cc(Br)ccc1O` was 63.7% (inactive).

On to `CC(=O)Oc1cc(C(=O)O)cc(OC(C)=O)c1OC(C)=O`, for which the growth is 93.9% (inactive) and 99.7% (inactive).

Consider `Cn1c(=O)c2[nH]c(CCCCCCCCc3nc4ccccc4[nH]3)nc2n(C)c1=O`, for which the growth is 81.2% (inactive) and 68% (inactive). The value for `O=C1c2ccccc2C(=O)N1/N=C/c1ccc2c(c1)OCO2` was 86.3% (inactive); that for `S=C1SCN(Cc2ccccc2)CN1Cc1ccccc1` was 90.5% (inactive); that for `Cc1ccc(-c2noc(CC(=O)c3ccc([N+](=O)[O-])cc3)n2)cc1` was 94.1% (inactive).

Regarding `Oc1ccc(/C=C/c2ccccc2)cc1`, the growth was 74.5% (inactive) and 72.4% (inactive). The value for `CC(=O)C(/C=N/C(N)=O)=C(/C)O` was 105% (inactive); that for `COC(=O)c1nc(N)nc(C(=O)OC)c1C(=O)c1ccc(OC)cc1` was 113% (inactive) and 78.5% (inactive). Consider `Cc1cc(O)c2c(c1)C(=O)c1cc(O)cc(O)c1C2=O`, for which the growth was 86.1% (inactive) and 91.1% (inactive). With `C#CCN(C)Cc1ccccc1`, the growth is 95.7% (inactive) and 82.5% (inactive).

Regarding `CCN(CC)CCCC(C)Nc1ccnc2cc(Oc3ccccc3)ccc12` (stereo not given), the growth is 71.2% (inactive) and 74.4% (inactive). The value for `COc1ccccc1NC(=O)OCC#CCOC(=O)Nc1ccccc1OC` was 107% (inactive) and 92.4% (inactive).
